The inhibition is the drop in the measured response relative to a control, in per cent.

For assay [1], the target named is Tyrosine-protein kinase receptor UFO (Homo sapiens) (UniProt P30530). The note with it: at 1 µM.
The target of assay [2] is Tyrosine-protein kinase Blk (Homo sapiens) (UniProt P51451). The conditions noted are these: at 0.1 µM.
Assay [3] shares this target. The conditions noted are these: at 1 µM.
The target of assay [4] is T1, Cytoplasmic tyrosine-protein kinase BMX (Homo sapiens) (UniProt P51813).
T1 sequence (whole entry): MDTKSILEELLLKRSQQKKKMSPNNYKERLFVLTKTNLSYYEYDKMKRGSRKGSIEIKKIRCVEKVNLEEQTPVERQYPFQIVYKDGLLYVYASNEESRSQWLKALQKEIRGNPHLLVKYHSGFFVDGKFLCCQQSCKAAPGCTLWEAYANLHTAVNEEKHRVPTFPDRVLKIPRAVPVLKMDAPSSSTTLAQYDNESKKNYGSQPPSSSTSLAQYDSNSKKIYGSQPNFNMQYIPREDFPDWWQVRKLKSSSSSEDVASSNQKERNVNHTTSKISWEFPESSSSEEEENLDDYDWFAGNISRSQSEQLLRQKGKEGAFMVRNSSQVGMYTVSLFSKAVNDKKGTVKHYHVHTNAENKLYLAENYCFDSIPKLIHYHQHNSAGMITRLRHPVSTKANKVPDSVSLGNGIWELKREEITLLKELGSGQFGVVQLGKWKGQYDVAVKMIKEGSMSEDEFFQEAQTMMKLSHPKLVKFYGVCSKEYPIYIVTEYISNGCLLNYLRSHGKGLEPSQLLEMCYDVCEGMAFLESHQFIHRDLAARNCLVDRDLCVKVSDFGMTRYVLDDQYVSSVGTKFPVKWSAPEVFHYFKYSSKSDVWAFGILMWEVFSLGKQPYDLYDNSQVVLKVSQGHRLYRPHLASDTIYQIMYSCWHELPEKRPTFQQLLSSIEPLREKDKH
The conditions noted are these: at 0.1 µM.

The target in assay [5] is T1, Cytoplasmic tyrosine-protein kinase BMX (Homo sapiens). The note with it: at 1 µM.
Assay [6] addresses Protein-tyrosine kinase 6 (Homo sapiens) (UniProt Q13882). The note with it: at 0.1 µM.
Assay [7] shares this target. The note with it: at 1 µM.
For assay [8], the target named is Tyrosine-protein kinase BTK (Homo sapiens) (UniProt Q06187). The conditions noted are these: at 0.1 µM.
Tyrosine-protein kinase BTK (Homo sapiens), sequence (Q06187 whole entry): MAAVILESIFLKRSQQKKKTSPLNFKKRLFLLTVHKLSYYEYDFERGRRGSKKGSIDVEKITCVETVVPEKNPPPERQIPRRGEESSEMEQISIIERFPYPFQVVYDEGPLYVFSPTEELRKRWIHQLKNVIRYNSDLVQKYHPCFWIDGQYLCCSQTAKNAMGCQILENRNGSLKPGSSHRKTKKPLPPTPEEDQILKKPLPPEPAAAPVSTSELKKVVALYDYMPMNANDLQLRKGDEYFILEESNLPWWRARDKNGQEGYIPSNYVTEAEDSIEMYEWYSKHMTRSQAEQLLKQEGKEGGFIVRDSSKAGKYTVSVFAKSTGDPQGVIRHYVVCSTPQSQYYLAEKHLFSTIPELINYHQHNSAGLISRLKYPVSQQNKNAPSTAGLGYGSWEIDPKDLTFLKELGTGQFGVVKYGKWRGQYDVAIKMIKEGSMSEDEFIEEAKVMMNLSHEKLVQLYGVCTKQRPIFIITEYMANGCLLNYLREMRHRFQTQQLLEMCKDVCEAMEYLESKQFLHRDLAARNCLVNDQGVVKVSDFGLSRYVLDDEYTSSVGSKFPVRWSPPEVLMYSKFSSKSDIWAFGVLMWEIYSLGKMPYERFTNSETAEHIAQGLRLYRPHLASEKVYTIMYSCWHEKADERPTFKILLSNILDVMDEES
The target is the same in assay [9]. The note with it: at 1 µM.
Assay [10] has as its target Tyrosine-protein kinase CSK (Homo sapiens) (UniProt P41240). The note with it: at 0.1 µM.
For assay [11] the target is unchanged. The conditions noted are these: at 1 µM.
In assay [12] the target is T2, Discoidin domain-containing receptor 2 (Homo sapiens) (UniProt Q16832).
T2 sequence (whole entry): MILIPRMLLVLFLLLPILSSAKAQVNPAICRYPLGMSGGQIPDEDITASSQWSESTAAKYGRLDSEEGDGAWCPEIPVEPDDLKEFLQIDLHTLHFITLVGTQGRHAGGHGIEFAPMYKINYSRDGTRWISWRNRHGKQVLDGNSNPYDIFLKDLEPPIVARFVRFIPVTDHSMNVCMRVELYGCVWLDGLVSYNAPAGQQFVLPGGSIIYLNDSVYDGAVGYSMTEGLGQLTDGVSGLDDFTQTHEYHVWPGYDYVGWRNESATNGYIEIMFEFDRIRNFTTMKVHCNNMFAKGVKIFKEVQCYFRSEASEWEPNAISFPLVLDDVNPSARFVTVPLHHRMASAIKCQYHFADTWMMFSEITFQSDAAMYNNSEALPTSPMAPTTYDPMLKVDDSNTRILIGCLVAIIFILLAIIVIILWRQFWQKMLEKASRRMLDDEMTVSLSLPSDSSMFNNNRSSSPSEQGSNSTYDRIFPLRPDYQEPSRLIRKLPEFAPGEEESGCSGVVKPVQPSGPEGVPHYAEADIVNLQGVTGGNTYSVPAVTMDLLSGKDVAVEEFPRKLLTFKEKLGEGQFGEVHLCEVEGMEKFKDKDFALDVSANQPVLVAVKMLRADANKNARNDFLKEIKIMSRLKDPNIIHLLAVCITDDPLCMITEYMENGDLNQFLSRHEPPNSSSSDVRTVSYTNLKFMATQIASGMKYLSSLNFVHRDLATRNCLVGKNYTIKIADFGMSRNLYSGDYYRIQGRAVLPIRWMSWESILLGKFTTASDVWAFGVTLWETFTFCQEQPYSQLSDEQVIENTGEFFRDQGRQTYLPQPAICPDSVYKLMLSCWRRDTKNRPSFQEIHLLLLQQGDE
The conditions noted are these: at 0.1 µM.

Assay [13] addresses T2, Discoidin domain-containing receptor 2 (Homo sapiens). The conditions noted are these: at 1 µM.
Assay [14] deals with Epidermal growth factor receptor (Homo sapiens) (UniProt P00533). The note with it: at 0.1 µM.
Assay [15] has the same target. The conditions noted are these: at 1 µM.
For assay [16], the system named is Epidermal growth factor receptor (Homo sapiens), P00533 [L858R]. The note with it: at 0.1 µM.
Assay [17] shares this test system. The conditions noted are these: at 1 µM.
Assay [18] has as its system Epidermal growth factor receptor (Homo sapiens), P00533 [L861Q]. The note with it: at 0.1 µM.
For assay [19] the test system is unchanged. The note with it: at 1 µM.
Assay [20] deals with Epidermal growth factor receptor (Homo sapiens), P00533 [T790M]. The note with it: at 0.1 µM.
Epidermal growth factor receptor (Homo sapiens), P00533 [T790M], sequence (P00533 whole entry T790M): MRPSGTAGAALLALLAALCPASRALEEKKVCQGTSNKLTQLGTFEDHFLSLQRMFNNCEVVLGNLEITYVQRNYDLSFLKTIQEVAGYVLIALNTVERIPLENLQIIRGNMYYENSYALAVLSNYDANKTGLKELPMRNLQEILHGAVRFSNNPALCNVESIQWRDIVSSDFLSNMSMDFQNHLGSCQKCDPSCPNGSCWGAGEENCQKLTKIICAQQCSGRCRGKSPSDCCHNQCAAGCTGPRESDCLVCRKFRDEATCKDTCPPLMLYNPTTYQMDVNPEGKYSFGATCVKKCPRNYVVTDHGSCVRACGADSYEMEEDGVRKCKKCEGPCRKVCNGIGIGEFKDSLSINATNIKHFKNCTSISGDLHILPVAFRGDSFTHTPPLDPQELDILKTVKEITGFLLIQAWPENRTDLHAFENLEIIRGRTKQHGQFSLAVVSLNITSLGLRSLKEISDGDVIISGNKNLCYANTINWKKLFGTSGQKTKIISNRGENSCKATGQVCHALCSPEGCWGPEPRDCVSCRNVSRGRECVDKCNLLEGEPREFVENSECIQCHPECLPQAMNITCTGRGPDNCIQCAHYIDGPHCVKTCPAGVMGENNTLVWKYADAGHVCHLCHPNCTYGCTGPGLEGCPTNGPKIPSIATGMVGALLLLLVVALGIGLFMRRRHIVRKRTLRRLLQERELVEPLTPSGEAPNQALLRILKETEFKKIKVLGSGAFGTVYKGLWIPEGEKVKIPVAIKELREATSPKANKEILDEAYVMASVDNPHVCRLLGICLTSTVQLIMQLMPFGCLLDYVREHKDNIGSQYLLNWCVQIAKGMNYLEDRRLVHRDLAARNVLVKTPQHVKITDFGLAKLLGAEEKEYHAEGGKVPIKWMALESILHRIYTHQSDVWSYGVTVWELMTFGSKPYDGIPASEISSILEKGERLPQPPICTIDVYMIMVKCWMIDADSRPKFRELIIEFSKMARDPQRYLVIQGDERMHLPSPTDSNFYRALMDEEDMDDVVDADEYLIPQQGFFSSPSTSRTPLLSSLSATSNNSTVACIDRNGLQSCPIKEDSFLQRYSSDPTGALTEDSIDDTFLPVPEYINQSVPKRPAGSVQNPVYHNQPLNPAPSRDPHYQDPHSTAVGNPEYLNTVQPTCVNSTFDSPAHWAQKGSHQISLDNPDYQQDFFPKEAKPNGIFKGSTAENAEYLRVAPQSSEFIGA

Epidermal growth factor receptor (Homo sapiens), P00533 [L861Q], sequence (P00533 whole entry L861Q): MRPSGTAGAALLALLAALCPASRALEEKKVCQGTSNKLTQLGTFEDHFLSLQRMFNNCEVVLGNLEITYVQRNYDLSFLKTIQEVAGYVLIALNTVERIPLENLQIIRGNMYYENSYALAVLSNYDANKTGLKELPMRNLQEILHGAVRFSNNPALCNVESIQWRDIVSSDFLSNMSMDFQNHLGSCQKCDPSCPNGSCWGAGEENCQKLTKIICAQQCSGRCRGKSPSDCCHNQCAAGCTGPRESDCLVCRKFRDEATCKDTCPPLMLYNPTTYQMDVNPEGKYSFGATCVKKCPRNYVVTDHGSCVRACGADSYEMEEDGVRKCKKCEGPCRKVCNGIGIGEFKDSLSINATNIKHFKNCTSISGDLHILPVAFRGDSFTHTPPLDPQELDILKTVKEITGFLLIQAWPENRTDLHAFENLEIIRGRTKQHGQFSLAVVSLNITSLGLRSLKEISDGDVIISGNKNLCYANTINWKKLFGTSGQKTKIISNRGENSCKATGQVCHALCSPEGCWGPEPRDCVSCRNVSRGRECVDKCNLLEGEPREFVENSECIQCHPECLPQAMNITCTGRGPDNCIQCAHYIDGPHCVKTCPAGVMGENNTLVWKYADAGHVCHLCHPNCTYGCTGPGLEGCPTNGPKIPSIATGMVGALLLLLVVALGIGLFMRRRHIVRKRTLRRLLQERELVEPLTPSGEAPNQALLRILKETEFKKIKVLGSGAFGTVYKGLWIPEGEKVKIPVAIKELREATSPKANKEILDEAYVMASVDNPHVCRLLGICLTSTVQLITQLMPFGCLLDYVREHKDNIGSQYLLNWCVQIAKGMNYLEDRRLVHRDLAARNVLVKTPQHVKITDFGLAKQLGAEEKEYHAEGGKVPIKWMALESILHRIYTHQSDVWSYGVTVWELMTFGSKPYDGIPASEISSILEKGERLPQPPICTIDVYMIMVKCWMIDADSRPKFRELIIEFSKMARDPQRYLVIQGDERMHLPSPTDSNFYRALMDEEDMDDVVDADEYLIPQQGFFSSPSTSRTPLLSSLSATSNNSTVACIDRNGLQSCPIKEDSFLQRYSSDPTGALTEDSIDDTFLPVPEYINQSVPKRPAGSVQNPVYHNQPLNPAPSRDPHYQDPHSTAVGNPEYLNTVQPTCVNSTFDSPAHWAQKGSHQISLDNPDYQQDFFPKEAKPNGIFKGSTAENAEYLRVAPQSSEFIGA
Tyrosine-protein kinase Blk (Homo sapiens), sequence (P51451 2-505 limits assumed): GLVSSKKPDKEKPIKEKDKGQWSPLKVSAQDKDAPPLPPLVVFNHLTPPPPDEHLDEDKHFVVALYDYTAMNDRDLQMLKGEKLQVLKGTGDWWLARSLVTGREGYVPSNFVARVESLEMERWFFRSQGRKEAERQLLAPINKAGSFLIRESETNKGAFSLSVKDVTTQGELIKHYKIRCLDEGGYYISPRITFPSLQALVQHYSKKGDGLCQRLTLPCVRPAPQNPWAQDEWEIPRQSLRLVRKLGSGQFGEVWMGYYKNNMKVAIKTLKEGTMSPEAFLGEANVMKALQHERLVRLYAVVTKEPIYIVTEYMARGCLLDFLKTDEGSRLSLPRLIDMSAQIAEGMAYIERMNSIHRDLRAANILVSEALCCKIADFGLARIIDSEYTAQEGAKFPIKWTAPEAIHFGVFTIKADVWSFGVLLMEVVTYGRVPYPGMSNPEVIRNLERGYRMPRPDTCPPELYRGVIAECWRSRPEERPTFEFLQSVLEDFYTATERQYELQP
Tyrosine-protein kinase CSK (Homo sapiens), sequence (P41240 2-450 limits assumed): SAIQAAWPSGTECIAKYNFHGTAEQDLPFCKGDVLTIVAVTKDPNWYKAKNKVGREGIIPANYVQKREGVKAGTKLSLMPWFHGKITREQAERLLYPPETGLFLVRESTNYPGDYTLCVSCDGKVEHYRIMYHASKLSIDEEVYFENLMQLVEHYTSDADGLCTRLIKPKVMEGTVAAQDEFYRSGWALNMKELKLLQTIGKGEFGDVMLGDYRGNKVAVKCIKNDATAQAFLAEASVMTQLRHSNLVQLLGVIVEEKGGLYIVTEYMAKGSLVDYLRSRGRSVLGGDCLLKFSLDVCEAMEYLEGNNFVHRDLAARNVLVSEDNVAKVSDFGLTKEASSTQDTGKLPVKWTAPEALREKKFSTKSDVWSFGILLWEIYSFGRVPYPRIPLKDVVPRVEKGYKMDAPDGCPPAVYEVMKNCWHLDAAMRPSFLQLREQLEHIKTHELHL
Protein-tyrosine kinase 6 (Homo sapiens), sequence (Q13882 whole entry, looked up): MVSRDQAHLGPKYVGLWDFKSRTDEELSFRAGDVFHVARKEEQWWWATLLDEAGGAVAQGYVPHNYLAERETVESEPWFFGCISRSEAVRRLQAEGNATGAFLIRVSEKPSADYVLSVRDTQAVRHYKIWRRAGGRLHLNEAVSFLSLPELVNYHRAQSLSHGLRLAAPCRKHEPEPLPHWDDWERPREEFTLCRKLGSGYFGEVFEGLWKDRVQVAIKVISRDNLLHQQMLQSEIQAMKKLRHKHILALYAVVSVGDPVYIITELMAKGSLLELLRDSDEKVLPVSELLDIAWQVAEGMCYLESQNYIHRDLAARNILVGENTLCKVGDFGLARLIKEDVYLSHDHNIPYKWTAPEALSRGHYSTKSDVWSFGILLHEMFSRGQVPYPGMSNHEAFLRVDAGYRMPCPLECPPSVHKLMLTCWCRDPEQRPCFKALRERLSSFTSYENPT

Take `Cc1cc(Cl)cc2c1NC(=O)C2=NNc1ccc(S(N)(=O)=O)cc1`: the inhibition in [1] was -2.47%; in [2], 1.98%; in [3] it was 1.63%; in assay [4], 3.4%; in assay [5], 2.55%; in assay [6], -0.72%. Also, the inhibition was 1.77% in [7]; 2.48% in assay [8]; 0.33% in assay [9]; -0.78% in assay [10]; 3.65% in assay [11]; 5.11% in assay [12]. Further, the inhibition in assay [13] came to 4.88%; in assay [14], 0.92%; in assay [15] it was 1.34%; in assay [16], 0.35%; in assay [17] it was 4.79%; in [18], 1.56%. Besides, the values for the inhibition in assay [19] and in assay [20] were 4.09% and 1.21%, respectively.
As to `CCS(=O)(=O)c1ccc(OC)c(Nc2ncc(-c3cccc(OC)c3)o2)c1`, the inhibition is -1.98% in assay [1]; 10.4% in assay [2]; 64.3% in assay [3]; -2.1% in assay [4]; 25.9% in assay [5]; 6.68% in assay [6]. Moreover, the inhibition in assay [7] was 40.7%; in assay [8], 3.67%; in assay [9] it was 21.6%; in assay [10], -0.51%; in assay [11], 10.6%; in assay [12], 3.76%. Moreover, the inhibition in assay [13] turned out to be 20%; in [14], 1.96%; in assay [15], 8.46%; in assay [16], 6.95%; in assay [17] it was 27.6%; in [18], 4.06%. In addition, the inhibition in assay [19] was 6.2%; in assay [20], 1.83%.
With `Cc1cc(-c2ccccn2)cc(C)c1/C=C/c1cncc(-c2nn[nH]n2)c1`, the inhibition in assay [1] was -1.94%; in assay [2], 5.71%; in assay [3], 33.4%; in [4], 1.6%; in assay [5], 31.2%; in assay [6] it was 9.43%. The inhibition worked out at 51% in assay [7]; 2.43% in [8]; 0.75% in assay [9]; 1.73% in assay [10]; 20.2% in assay [11]; 1.22% in [12]. The inhibition came to 5.62% in [13]; 2% in assay [14]; 9.58% in assay [15]; 2.87% in assay [16]; 4.85% in assay [17]; 2.42% in assay [18]. Besides, the inhibition was 5.99% in assay [19] and -0.39% in assay [20].
Turning to `[O-][S+]1CCN(Cc2ccc(-c3ccc4ncnc(Nc5ccc(OCc6ccccc6)c(Cl)c5)c4c3)o2)CC1`, the inhibition in assay [1] was 0.46%; in [2] it was -0.34%; in [3], 6.7%; in [4] it was 0.31%; in [5], 2.05%; in assay [6], 0.38%. Further, the inhibition is 11% in assay [7]; -1.44% in [8]; -0.83% in assay [9]; -0.03% in assay [10]; 1.54% in assay [11]; 0.28% in assay [12]. Besides, in assay [13], the inhibition is 1.54%.
With `Nc1nccc(C#Cc2cncnc2Nc2ccc(OCc3cccc(F)c3)c(Cl)c2)n1`, the inhibition in assay [1] amounted to 1.72%; in assay [2] it was 3.54%; in [3] it was 5.98%; in assay [4] it was 1.74%; in assay [5], 8.65%; in [6], 4.52%. Further, the inhibition in assay [7] amounted to 3.74%; in assay [8], 0.96%; in assay [9] it was 7.04%; in assay [10] it was 10.2%; in assay [11] it was 3.09%; in assay [12], 1.14%. In addition, the inhibition in assay [13] is 4.7%.
Regarding `c1ccc(Cc2nc3ccc(Nc4ncnc5ccccc45)cc3[nH]2)cc1`, the inhibition in [1] is -3.16%; in assay [2] it was 2.78%; in assay [3], 7.6%; in assay [4], 5.75%; in assay [5] it was 5.59%; in assay [6] it was 5.48%. In addition, the inhibition in [7] was found to be 5.84%; in assay [8], 0.25%; in [9] it was 1.7%; in [10], 8.17%; in assay [11], 30.9%; in [12], 0.85%. Besides, the inhibition in assay [13] was determined as 1.06%; in [14], 24.3%; in assay [15], 67.2%; in assay [16] it was 2.32%; in assay [17], 11.3%; in [18] it was 12%. Besides, the inhibition amounted to 22.2% in assay [19] and 2.05% in assay [20].
For `OCc1ccc(-c2nc(-c3ccccn3)c(-c3ccc4c(c3)OCO4)[nH]2)cc1`, the inhibition in [1] is -3.37%; in assay [2] it was 3.13%; in [3], 5.92%; in assay [4] it was -2.19%; in [5] it was 4.67%; in [6], 4.49%. The inhibition in assay [7] came out at 5.07%; in assay [8], 3.02%; in assay [9], 3.51%; in assay [10], 3.92%; in assay [11], 3.94%; in assay [12], 2.68%. In addition, the inhibition in assay [13] worked out at 4.73%; in [14], 3.69%; in [15], 6.33%; in assay [16] it was 3.45%; in [17], 1.89%; in assay [18] it was 3.49%. In addition, the inhibition in assay [19] was -0.4%; in assay [20] it was 2.68%.

These data come from ChEMBL document CHEMBL1961873, “Compounds: GSK PKIS; Assays: Nanosyn kinase panel” (2012).
